Source: ChEMBL document CHEMBL3988442, “University of Dundee, Small-Polar-MMV Screening Library” (2021)
Among all 48,000 compounds or so, about 13,000 (27%) showed an effect of 50% or more. The list shows a part of the results.

Tested on: Wolbachia pipientis
Assay: Anti-Wolbachia Cell-Based Screen
Format: functional
Set-up: scale not given: in the data most compounds retested in dose-response had high values
Details: 5 µM

SMILES	Percent Effect [%]
CCc1ccc(C(C)NC(=O)CCc2nc(-c3nnc[nH]3)no2)cc1 (stereo unspecified)	0.9549
CS(=O)(=O)N1CCC2(CC1)c1ccccc1[C@@H](N1CCSCC1)[C@@H]2O	-3.022
CC(C)c1nnc2n1CCN(Cc1csc(CC(=O)N(C)C)n1)C2	-25.19
Cn1c(=O)[nH]c(=O)n2c(CC(=O)Nc3ccccc3)cnc12	114.1
CCOC(C)c1noc(CN2CCCNCC2)n1 (stereo unspecified)	2.297
CC(C)n1nc(Cn2cccn2)c2c1CN(C1CCOCC1)C2.O=C(O)C(F)(F)F	-12.7
Cc1cc(C[C@@H]2CCC[C@H]2NCc2cc(F)ccc2F)on1.O=C(O)CC(O)(CC(=O)O)C(=O)O	83.79
Cc1nnc([C@@]23CCO[C@@H]2CCN(S(=O)(=O)c2cccnc2)C3)o1	88.28
CC(C)c1nc(CN(C)C(=O)CNC(N)=O)cs1	-43.04
Cc1ccc(CN2CCNC(C(=O)NC3CC3)C2)cc1C (stereo unspecified)	34.83
CN(CCc1ccccc1)c1cnn(Cc2ccccn2)c(=O)c1	5.151
CC(=O)N1CCCN(C(=O)NCCCN(C)S(C)(=O)=O)CC1	-3.578
O=C(Nc1ccnc(OC2CCOC2)c1)C1CCC1 (stereo unspecified)	-17.8
CCc1nc(CN2CCC(C(=O)N(C)C)CC2)cs1	-2.315
Cc1nn(C)c(C)c1CCC(=O)N1CCN(CCn2cncn2)CC1	2.467
O=C1CCOC[C@]2(CN(Cc3ccccc3)C[C@H]2c2cccc(F)c2)N1	100.5
COc1ccc(COCC(O)CNC(=O)c2cccnc2)cc1 (stereo unspecified)	15.02
CN1C(=O)C2(CCN(CC3CCC3)C2)c2ccccc21.O=C(O)C(F)(F)F (stereo unspecified)	10.05
Cc1nn(CCC(=O)N2CCN(Cc3cnn(C)c3C)CC2)c(C)c1Br	118.1
CC(C)n1ncc2c1NC(=O)CC21C(=O)Nc2c(Cl)cccc21 (stereo unspecified)	-6.68
Cc1cccc(OCCNC(=O)C(C)S(=O)(=O)c2ccccn2)c1 (stereo unspecified)	5.338
N#CC(NC(=O)CCC1CCC1)c1cnn(-c2ccccc2)c1 (stereo unspecified)	1.369

SMILES	Percent Effect [%]
CN(C(=O)c1ccc(Cl)c(S(C)(=O)=O)c1)c1ccccc1	-9.214
CCN(CC)C(=O)[C@@H]1C[C@@H](NC(=O)c2cccn2C2CC2)CN1C	0.5236
COCCn1cc(C(=O)N2CCCC2c2cc(C)on2)c2ccccc21 (stereo unspecified)	-11.13
CCn1cc(CN2CCC(CCC(=O)Nc3ccccc3Cl)CC2)cn1	5.103
CC(C)NC(=O)c1ccc2nnc(C3CN(C)CCN3C)n2c1.O=C(O)C(F)(F)F.O=C(O)C(F)(F)F (stereo unspecified)	-4.33
CCCc1cc(C(=O)N(C)Cc2cnc3ccccc3n2)n(C)n1	-19.21
Cc1cc(C)nc(N2CCOC(C)(C(=O)N(C)C)C2)n1 (stereo unspecified)	205.4
O=S(=O)(c1cccnc1)N1C[C@@H]2CC[C@H](C1)N(Cc1ccccc1)C2	-31.29
CC(c1nc(C(C)(C)C)no1)N1CCN(c2ccc(C#N)cn2)CC1 (stereo unspecified)	105.6
Cc1ncc(CN(C)Cn2nc(-c3ccccc3)oc2=O)s1	56.71
Cc1nn(C)c2nc(NC(C)c3nnn[nH]3)sc12 (stereo unspecified)	114.7
CN(C)C[C@@H]1CN(C(=O)Cc2ccc3ccccc3c2)C[C@@H]1CO	-10.12
O=C(O)C1(Oc2ccc3ccccc3c2)CCN(c2ccncc2)CC1	-19.78
O=C(O)C(F)(F)F.O=C(c1cocn1)N1CCC2(CC1)CC(Oc1ccccn1)CO2 (stereo unspecified)	3.532
c1ccc(OCCCN2CCN(c3ccc4nncn4n3)CC2)cc1	7.239
CS(=O)(=O)CCCNC1(c2cccc(F)c2)CC1	13.79
Cc1ccc(N2N=C(C(=O)N(C)Cc3ccco3)NCC2=O)cc1	2.373
CCN1CCC(NC(=O)CN2CCCC2Cn2nc(C)cc2C)CC1 (stereo unspecified)	-4.017
COc1ccc(Oc2ncccc2F)cc1CN1CCCC1	-25.38
COCCN1CCC2(CC1)CN(Cc1cccc(C)n1)C(=O)CO2	94.2
OC1(CNc2ccc(-c3nc(C4CC4)no3)cn2)CCCCC1	10.35
c1cncc(COCC2CNCc3nccn3C2)c1 (stereo unspecified)	6.541

SMILES	Percent Effect [%]
Cc1cc(C)n(CCCN(C)C(=O)C2COc3ccccc3C2)n1 (stereo unspecified)	-47.38
O=C(Nc1cncc(Br)c1O)c1ccon1	-9.076
Cc1cccc(C(=O)N2C[C@@H]3[C@H](CC(=O)NC(C)C)[C@@H]3C2)n1.O=C(O)C(F)(F)F	-21.16
Nc1nccc(N[C@H]2CN(CC(=O)NC3CCCCC3)C[C@@H]2C2CC2)n1	-21.82
CN1CCN(C)C2(CCN(Cc3ccc(C4CCCCO4)o3)CC2)C1 (stereo unspecified)	27.87
CN(C)C(=O)C1CCC2(CCN(C(=O)Nc3ccc(F)cc3)CC2)O1 (stereo unspecified)	104.3
CCCc1n[nH]c(C2CN(C(=O)c3cncnc3C)CCO2)n1 (stereo unspecified)	104.8
CCCn1ncnc1C(C)NC(=O)C1CCN(CC(N)=O)CC1 (stereo unspecified)	-16.66
COCCn1ccnc1-c1cc(CN2CCCCC2)cs1	-8.994
CCC(=O)N1CCCC(C(=O)N2CCN(c3cnn(C)c(=O)c3)CC2)C1 (stereo unspecified)	6.032
CC(=O)NCC1CCN(C(=O)NCc2ccc3c(c2)OCCO3)CC1	-6.191
CCOc1cc(CN(C)CCOC)ccc1OC(F)F	9.652
Cn1nc(COCC2CC2)c2c1CN(CC1CC1)CC2.O=C(O)C(F)(F)F.O=C(O)C(F)(F)F	100.4
COc1cc(OC)cc(-c2cc(CN)nc3ccnn23)c1.Cl	104.2
CCc1cnc(N)nc1NCCc1ccc(OC)cc1OC	-3.798
CO[C@@H]1CCN(Cc2nccs2)C[C@@H]1Cc1ccccc1.O=C(O)C(F)(F)F	-16.15
O=C(O)C(F)(F)F.O=S(=O)(NC1CCC12CCN(CC1CCOCC1)CC2)c1ccccc1 (stereo unspecified)	-4.51
Cc1nc(C)n(CC2CN(CC(=O)Nc3cccnc3)CCO2)n1 (stereo unspecified)	9.573
Cn1nccc1-c1nnn2c1COCC(CNCC1CC1)C2.O=C(O)C(F)(F)F.O=C(O)C(F)(F)F (stereo unspecified)	95.94
Cc1nc(CN2CCC3(CCN(Cc4cnn(C)c4)C3)C2=O)cs1 (stereo unspecified)	104.5
CC(C)N1CCN(C(=O)c2ccccc2NCc2cccnc2)CC1	80.75
CC(NC(=O)COc1ccccc1I)C1CC1 (stereo unspecified)	10.59
